Data as given in PubChem BioAssay (NCATS).
Results filed as inconclusive are left out. More than one record can exist for a structure, and the calls need not agree. Activity calls are given as the source filed them. Calls come from the whole dose curve; as a rule, active = well fitted inhibition curve with a large enough effect; inconclusive = small, poorly fitted or top-dose-only effect; inactive = flat fitted curve, though single readings scatter.

Assays:
[1] = tested on: CRL-7250; experiment: Cytotoxic Profiling of Annotated Libraries Using Quantitative High-Throughput Screening (AID 1296008); conditions: Five cell lines viability, CellTiter-Glo ATP luminescence, 48-72 h; max response: stronger effect = lower value; for max response: % is set by controls: 0 for no effect and ±100 for the full control effect
Summary of the method: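 Compounds were pin-transferred onto cells and incubated 48 or 72 hr at 37 degree Celsius, 95% humidity. CellTiter-Glo was added, plates sat 10 min at room temperature, then ATP-coupled luminescence was imaged as the viability read-out.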

[2] = tested on: Dd2; experiment: qHTS profiling for inhibitors of Plasmodium falciparum proliferation (AID 504749); conditions: P. falciparum in erythrocytes, SYBR Green DNA, 72 h; series mostly up to 28.7 µM
Summary of the method: (§1)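 Fluorescence of SYBR Green-bound parasite DNA, read at 485/535 nm, served as the growth measure. Infected erythrocytes were cultured with compound 72 h; artemisinin (0.29 uM) and DMSO wells defined the normalization range.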

[3] = tested on: ECU; experiment: as above; conditions: P. falciparum in erythrocytes, SYBR Green DNA, 72 h; series mostly up to 28.7 µM
Summary of the method: as §1

[4] = tested on: FAB9; experiment: as above; conditions: P. falciparum in erythrocytes, SYBR Green DNA, 72 h; series mostly up to 28.7 µM
Summary of the method: as §1

[5] = tested on: GB4; experiment: as above; conditions: P. falciparum in erythrocytes, SYBR Green DNA, 72 h; series mostly up to 28.7 µM
Summary of the method: as §1

[6] = tested on: HB3; experiment: as above; conditions: P. falciparum in erythrocytes, SYBR Green DNA, 72 h; series mostly up to 28.7 µM
Summary of the method: as §1

[7] = tested on: ICS; experiment: as above; conditions: P. falciparum in erythrocytes, SYBR Green DNA, 72 h; series mostly up to 28.7 µM
Summary of the method: as §1

[8] = tested on: JCK; experiment: as above; conditions: P. falciparum in erythrocytes, SYBR Green DNA, 72 h; series mostly up to 28.7 µM
Summary of the method: as §1

[9] = tested on: N140; experiment: as above; conditions: P. falciparum in erythrocytes, SYBR Green DNA, 72 h; series mostly up to 28.7 µM
Summary of the method: as §1

[10] = tested on: P93_24; experiment: as above; conditions: P. falciparum in erythrocytes, SYBR Green DNA, 72 h; series mostly up to 28.7 µM
Summary of the method: as §1

[11] = tested on: P94_40; experiment: as above; conditions: P. falciparum in erythrocytes, SYBR Green DNA, 72 h; series mostly up to 28.7 µM
Summary of the method: as §1

[12] = tested on: PAD; experiment: as above; conditions: P. falciparum in erythrocytes, SYBR Green DNA, 72 h; series mostly up to 28.7 µM
Summary of the method: as §1

[13] = tested on: PC15; experiment: as above; conditions: P. falciparum in erythrocytes, SYBR Green DNA, 72 h; series mostly up to 28.7 µM
Summary of the method: as §1

[14] = tested on: PC26; experiment: as above; conditions: P. falciparum in erythrocytes, SYBR Green DNA, 72 h; series mostly up to 28.7 µM
Summary of the method: as §1

[15] = tested on: PC49; experiment: as above; conditions: P. falciparum in erythrocytes, SYBR Green DNA, 72 h; series mostly up to 28.7 µM
Summary of the method: as §1

[16] = tested on: SC27B; experiment: as above; conditions: P. falciparum in erythrocytes, SYBR Green DNA, 72 h; series mostly up to 28.7 µM
Summary of the method: as §1

[17] = tested on: TAB109; experiment: as above; conditions: P. falciparum in erythrocytes, SYBR Green DNA, 72 h; series mostly up to 28.7 µM
Summary of the method: as §1

[18] = tested on: TAB113; experiment: as above; conditions: P. falciparum in erythrocytes, SYBR Green DNA, 72 h; series mostly up to 28.7 µM
Summary of the method: as §1

[19] = tested on: TAB165; experiment: as above; conditions: P. falciparum in erythrocytes, SYBR Green DNA, 72 h; series mostly up to 28.7 µM
Summary of the method: as §1

[20] = tested on: W2; experiment: as above; conditions: P. falciparum in erythrocytes, SYBR Green DNA, 72 h; series mostly up to 28.7 µM
Summary of the method: as §1
Note: nearly all actives have a fitted effect of over 60% in size.
Potency is the fitted concentration of half-maximal effect.

CC(=O)OCCN1C(=O)c2c(C)nc3ccc(S(=O)(=O)N4CCOCC4)cc3c2C1=O
inactive: max response [1] -12.8%

c1cc(-c2cnn3cc(-c4ccc(OCCN5CCCCC5)cc4)cnc23)ccn1
active: Potency [1] 6.62 µM

Nc1ccn([C@@H]2CS[C@H](CO)O2)c(=O)n1
inactive: Potency [2] | Potency [3] | Potency [4] | Potency [5] | Potency [6] | Potency [7] | Potency [8] | Potency [9] | Potency [10] | Potency [11] | Potency [12] | Potency [13] | Potency [14] | Potency [15] | Potency [16] | Potency [17] | Potency [18] | Potency [19] | Potency [20]

CC(C)CC(=O)Nc1n[nH]c2c1CN(C(=O)C1CCN(C)CC1)C2(C)C
active: Potency [1] 1.48 µM
inactive: max response [1] -90.6%

CCNC(=O)Nc1ccc2ncc(Nc3ccc(C)cc3)nc2n1
inactive: max response [1] -2.45% | outcome [1]

COc1cc(C(=O)NS(=O)(=O)c2ccccc2C)ccc1Cc1cn(C)c2ccc(NC(=O)OC3CCCC3)cc12
inactive: Potency [3] | Potency [4] | Potency [6] | Potency [8] | Potency [9] | Potency [10] | Potency [12] | Potency [13] | Potency [15] | Potency [17] | Potency [19] | outcome [1]
active: Potency [11] 12.6 µM | Potency [20] 7.57 µM

COc1ccc2c(OCc3nnc4ccc(-c5ccccc5)nn34)ccnc2c1
inactive: max response [1] -1.03% | outcome [1]

Cc1ccc2nc(NC(=O)CSc3nc4c(c(=O)n3-c3ccccc3)SCC4)sc2c1
inactive: max response [1] 3.83%
active: Potency [1] 13.2 µM

O=C1CCC[C@@H]2[C@H]3CCC[N+]4([O-])CCC[C@@H](CN12)[C@@H]34 (some centres not stated)
inactive: max response [1] 2.61% | outcome [1]

CC1(C)O[C@@H]2C[C@@H]3[C@H]4C[C@@H](F)C5=CC(=O)C=C[C@]5(C)[C@@]4(F)[C@@H](O)C[C@]3(C)[C@]2(C(=O)CO)O1
inactive: Potency [2] | Potency [3] | Potency [4] | Potency [6] | Potency [8] | Potency [9] | Potency [10] | Potency [11] | Potency [12] | Potency [13] | Potency [15] | Potency [16] | Potency [17] | Potency [18] | Potency [19] | Potency [20] | max response [1] -20%
